Source: the supplement of paper PMC10849652
Of roughly 7,900 targets only a part is listed; those with a hit were picked by preference. About 0.6% of all pairs of compound and target were hits.

How the values were obtained:
Assay in all cases: log2 fold change, soluble protein after heating vs DMSO (PISA); higher = thermal stabilisation; K562 cells, 10 uM, 30 min; active = over 0.2 and 3.5 SD of the protein, either way, in both replicates (recomputed)
[1] = compound: C1COCCN1CCN2C3=CC=CC=C3N=C2NC(=O)C4=CC(=CC=C4)[N+](=O)[O-] [IRAK-1-4 Inhibitor I]
Method in brief: (§1)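 Soluble protein was defined as the supernatant after 21,000xg for 90 min. It came from K562 cells at 2×10^6 cells/mL given 10 μM compound for 30 min, heated in aliquots for 3 min across 48°C-58°C, pooled, and extracted in PBS with 0.5% NP-40 at 4°C, and was quantified by TMTpro 16plex LC-MS/MS with equalised channel sums. Thermal stability against control samples, from duplicates, is reported as log2 fold change.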

[2] = compound: C=CC(=O)N1CCC[C@@H](n2nc(-c3ccc(Oc4ccccc4)cc3)c3c(N)ncnc32)C1 [ibrutinib]
Method in brief: as §1

[3] = compound: CC(=O)c1cnc2ccc(-c3cc(Cl)c(O)c(Cl)c3)nc2c1N[C@H]1CC[C@H](CN(C)C)CC1
Method in brief: as §1

[4] = compound: CC(C)(C)Cn1c(N)nc2ccc(-c3[nH]c(C(C)(C)C)nc3-c3ccc(F)cc3)nc21 [ralimetinib]
Method in brief: as §1

[5] = compound: CC(C)C1=C2N=C(C=C(N2N=C1)NCC3=CC=CC=C3)NCCCCCCN
Method in brief: as §1

[6] = compound: CC(C)C[C@@H](C=O)NC(=O)[C@H](CC(C)C)NC(=O)[C@H](CC(C)C)NC(=O)OCc1ccccc1
Method in brief: as §1

[7] = compound: CC(C)N(C[C@H]1O[C@@H](n2cnc3c(N)ncnc32)[C@H](O)[C@@H]1O)[C@H]1C[C@@H](CCc2nc3cc(C(C)(C)C)ccc3[nH]2)C1 [pinometostat]
Method in brief: as §1

[8] = compound: CC1=C(C(CC(=O)N1)C2=CC=C(C=C2)C(F)(F)F)C(=O)NC3=C(C=C4C(=C3)C=NN4)F
Method in brief: as §1

[9] = compound: CC1=C(C2=C(C=C1)C(=O)C3=CC=CC=C3N2CCCN)C
Method in brief: as §1

[10] = compound: CC1=C(C=C(C=C1)NC(=O)C2=CC(=CC=C2)C(C)(C)C#N)NC3=CC4=C(C=C3)N=CN(C4=O)C
Method in brief: as §1

[11] = compound: CC1=C(C=C(C=C1)NC(=O)C2=CC(=CC=C2)N(C)C)NC(=O)C3=CC=C(C=C3)O
Method in brief: as §1

[12] = compound: CC1=CC=C(C=C1)SC2=C3C=C(SC3=CN=C2)C(=O)N
Method in brief: as §1

[13] = compound: CC1=NC(=CC=C1)C2=C(N=C(N2)C(C)(C)C)C3=CC4=NC=CN=C4C=C3
Method in brief: as §1

[14] = compound: CCCS(=O)(=O)Nc1ccc(F)c(C(=O)c2c[nH]c3ncc(-c4ccc(Cl)cc4)cc23)c1F [vemurafenib]
Method in brief: as §1

[15] = compound: CCCS(=O)(=O)Nc1ccc(F)c(C(=O)c2c[nH]c3ncc(Cl)cc23)c1F
Method in brief: as §1

[16] = compound: CCCc1cc(C)[nH]c(=O)c1CNC(=O)c1cc(-c2ccnc(N3CCN(C)CC3)c2)cc2c1cnn2C(C)C
Method in brief: as §1

[17] = compound: CCN(CC)Cc1ccc2cc(COC(=O)Nc3ccc(C(=O)NO)cc3)ccc2c1 [givinostat]
Method in brief: as §1

[18] = compound: CCN(CCCOc1ccc2c(Nc3cc(CC(=O)Nc4cccc(F)c4)[nH]n3)ncnc2c1)CCOP(=O)(O)O [barasertib]
Method in brief: as §1

[19] = compound: CC(C)(O)CC(=O)NCCn1ccc2ncnc(Nc3ccc(Oc4cccc(C(F)(F)F)c4)c(Cl)c3)c21
Method in brief: as §1

[20] = compound: CCCCN(Cc1ccc(C(=O)NO)cc1)C(=O)Nc1ccccc1 [Nexturastat A]
Method in brief: as §1

Measured: log2 fold change

ORC5 (UniProt O43913)
inactive: [1] 0.024 | [2] -0.014 | [3] -0.306 | [4] 0.015 | [5] -0.134 | [6] 0.005 | [7] 0.128 | [8] -0.005 | [9] 0.08 | [10] -0.193 | [11] -0.089 | [12] 0 | [13] -0.038 | [14] 0.058 | [15] 0.058 | [16] 0.058 | [17] -0.009 | [18] 0.025

MTFR1L (UniProt Q9H019)
Sequence of UniProt Q9H019 (Q9H019 whole entry, looked up): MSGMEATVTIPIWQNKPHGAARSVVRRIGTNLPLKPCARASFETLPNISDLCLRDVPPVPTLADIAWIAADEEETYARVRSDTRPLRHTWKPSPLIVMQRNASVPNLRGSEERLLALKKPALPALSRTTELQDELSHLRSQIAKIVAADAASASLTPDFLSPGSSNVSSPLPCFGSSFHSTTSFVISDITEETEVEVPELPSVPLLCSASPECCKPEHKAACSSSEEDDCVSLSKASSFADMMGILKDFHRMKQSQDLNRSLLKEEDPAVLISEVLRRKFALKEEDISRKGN
inactive: [1] 0.04 | [2] 0.048 | [3] -0.052 | [4] -0.005 | [19] 0.014 | [5] -0.412 | [6] 0.047 | [7] 0.003 | [8] 0.041 | [9] -0.05 | [10] 0.082 | [11] -0.006 | [12] 0.008 | [13] -0.122 | [20] -0.027 | [14] 0.048 | [15] 0.116 | [17] 0.031 | [18] -0.026

MRPS26 (UniProt Q9BYN8)
inactive: [1] -0.09 | [2] 0.008 | [3] 0.007 | [4] -0.049 | [19] -0.143 | [5] 0.03 | [6] 0.137 | [7] 0.037 | [9] -0.133 | [10] 0.021 | [11] -0.083 | [12] 0.002 | [13] -0.03 | [20] 0.075 | [14] -0.004 | [15] 0.049 | [16] -0.056 | [17] 0.098 | [18] 0.026

MXRA7 (UniProt P84157)
inactive: [1] 0.098 | [2] 0.048 | [3] -0.064 | [4] -0.012 | [19] 0.116 | [5] 0.075 | [6] -0.083 | [7] -0.049 | [8] -0.011 | [9] -0.045 | [10] -0.181 | [11] -0.015 | [12] 0.038 | [13] 0.011 | [20] -0.002 | [14] 0.041 | [15] -0.032 | [16] -0.078 | [17] 0.011 | [18] 0.048

MYH11 isoform 2 (UniProt P35749)
inactive: [1] 0.035 | [2] -0.013 | [3] 0.028 | [4] -0.016 | [19] -0.107 | [5] 0.056 | [6] -0.002 | [7] -0.042 | [8] 0.027 | [9] -0.024 | [10] 0.009 | [11] 0.057 | [12] -0.003 | [13] 0.004 | [20] -0.014 | [14] 0.051 | [15] -0.006 | [16] -0.253 | [17] 0.032 | [18] 0.057

MYH10 isoform 3 (UniProt P35580)
Sequence of UniProt P35580 (P35580 whole entry, looked up): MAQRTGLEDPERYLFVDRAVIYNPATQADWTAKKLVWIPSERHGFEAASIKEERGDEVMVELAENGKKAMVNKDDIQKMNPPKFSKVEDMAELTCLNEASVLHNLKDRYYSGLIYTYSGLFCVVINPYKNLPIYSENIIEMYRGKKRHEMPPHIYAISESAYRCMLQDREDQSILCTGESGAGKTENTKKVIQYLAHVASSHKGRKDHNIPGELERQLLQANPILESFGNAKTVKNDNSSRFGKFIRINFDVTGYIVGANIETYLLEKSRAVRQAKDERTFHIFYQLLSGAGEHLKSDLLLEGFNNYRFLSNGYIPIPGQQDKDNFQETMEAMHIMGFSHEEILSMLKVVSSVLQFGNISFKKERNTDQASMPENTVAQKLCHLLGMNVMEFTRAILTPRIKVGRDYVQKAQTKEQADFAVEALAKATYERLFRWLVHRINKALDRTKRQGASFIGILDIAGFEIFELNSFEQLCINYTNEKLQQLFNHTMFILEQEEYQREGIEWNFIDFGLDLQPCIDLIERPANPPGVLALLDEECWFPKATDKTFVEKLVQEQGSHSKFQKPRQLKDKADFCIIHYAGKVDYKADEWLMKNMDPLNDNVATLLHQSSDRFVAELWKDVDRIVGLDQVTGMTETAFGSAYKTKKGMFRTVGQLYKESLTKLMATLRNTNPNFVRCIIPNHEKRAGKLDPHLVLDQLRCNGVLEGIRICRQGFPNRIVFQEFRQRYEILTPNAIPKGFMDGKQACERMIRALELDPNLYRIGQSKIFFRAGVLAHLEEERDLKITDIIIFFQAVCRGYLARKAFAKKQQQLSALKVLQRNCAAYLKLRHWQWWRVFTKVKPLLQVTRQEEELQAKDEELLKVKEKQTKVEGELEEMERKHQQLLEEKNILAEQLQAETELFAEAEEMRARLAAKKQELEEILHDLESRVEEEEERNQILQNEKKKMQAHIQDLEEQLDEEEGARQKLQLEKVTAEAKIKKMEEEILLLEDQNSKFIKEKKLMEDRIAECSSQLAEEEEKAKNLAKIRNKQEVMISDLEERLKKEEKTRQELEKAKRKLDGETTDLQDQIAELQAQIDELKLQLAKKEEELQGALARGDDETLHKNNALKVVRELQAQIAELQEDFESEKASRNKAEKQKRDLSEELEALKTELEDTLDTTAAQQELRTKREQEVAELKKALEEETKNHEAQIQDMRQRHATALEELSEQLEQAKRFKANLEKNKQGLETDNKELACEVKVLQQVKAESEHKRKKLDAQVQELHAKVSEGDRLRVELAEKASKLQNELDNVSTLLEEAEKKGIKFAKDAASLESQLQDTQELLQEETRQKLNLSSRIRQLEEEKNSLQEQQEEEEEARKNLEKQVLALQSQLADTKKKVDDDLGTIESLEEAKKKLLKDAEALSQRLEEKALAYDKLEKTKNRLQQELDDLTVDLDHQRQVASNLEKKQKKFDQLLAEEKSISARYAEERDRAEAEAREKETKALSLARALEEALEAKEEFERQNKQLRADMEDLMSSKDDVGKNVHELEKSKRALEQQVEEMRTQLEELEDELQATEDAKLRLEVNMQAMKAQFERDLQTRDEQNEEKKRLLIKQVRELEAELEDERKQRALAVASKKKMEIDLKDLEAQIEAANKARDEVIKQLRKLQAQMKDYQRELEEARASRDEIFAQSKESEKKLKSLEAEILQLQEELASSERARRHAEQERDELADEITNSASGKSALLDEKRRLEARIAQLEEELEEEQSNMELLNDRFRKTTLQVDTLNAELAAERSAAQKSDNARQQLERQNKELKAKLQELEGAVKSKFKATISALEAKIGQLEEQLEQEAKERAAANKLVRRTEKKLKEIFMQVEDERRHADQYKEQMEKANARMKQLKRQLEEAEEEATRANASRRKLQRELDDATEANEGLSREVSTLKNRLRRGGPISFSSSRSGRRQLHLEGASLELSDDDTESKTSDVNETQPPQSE
inactive: [1] 0.024 | [2] -0.022 | [3] -0.011 | [4] -0.04 | [19] -0.069 | [5] -0.05 | [6] -0.001 | [7] -0.015 | [8] -0.019 | [9] -0.024 | [10] 0.009 | [11] -0.033 | [12] 0.019 | [13] 0.07 | [20] -0.05 | [14] 0.028 | [15] 0.05 | [16] 0 | [17] -0.003 | [18] 0.038

NDUFB1 (UniProt O75438)
Sequence of UniProt O75438 (O75438 whole entry, looked up): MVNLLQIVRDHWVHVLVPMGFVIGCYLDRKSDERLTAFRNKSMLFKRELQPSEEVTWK
inactive: [1] 0.034 | [2] 0.024 | [3] 0.06 | [19] -0.043 | [5] -0.052 | [7] 0.065 | [8] 0.059 | [9] 0.158 | [10] -0.087 | [12] -0.08 | [13] 0.067 | [20] 0.027 | [14] -0.001 | [15] 0.065 | [16] 0.025 | [17] -0.015 | [18] -0.009

NFYB (UniProt P25208)
inactive: [1] 0.07 | [2] -0.051 | [3] 0.019 | [4] 0.016 | [5] 0.054 | [6] -0.007 | [7] -0.043 | [8] 0.026 | [10] -0.012 | [11] -0.118 | [12] -0.023 | [13] 0.025 | [14] 0.026 | [15] 0.025 | [16] 0.044 | [17] -0.012 | [18] 0.049
active: [9] 0.411

MLST8 (UniProt Q9BVC4)
inactive: [1] 0.002 | [2] -0.048 | [3] 0.099 | [19] -0.049 | [5] -0.136 | [7] -0.093 | [8] 0.02 | [9] 0.037 | [10] 0.118 | [12] 0.094 | [13] -0.079 | [20] 0.001 | [14] 0.009 | [15] 0.031 | [16] -0.035 | [17] -0.058 | [18] 0.038

MYO19 (UniProt Q96H55)
Sequence of UniProt Q96H55 (Q96H55 whole entry, looked up): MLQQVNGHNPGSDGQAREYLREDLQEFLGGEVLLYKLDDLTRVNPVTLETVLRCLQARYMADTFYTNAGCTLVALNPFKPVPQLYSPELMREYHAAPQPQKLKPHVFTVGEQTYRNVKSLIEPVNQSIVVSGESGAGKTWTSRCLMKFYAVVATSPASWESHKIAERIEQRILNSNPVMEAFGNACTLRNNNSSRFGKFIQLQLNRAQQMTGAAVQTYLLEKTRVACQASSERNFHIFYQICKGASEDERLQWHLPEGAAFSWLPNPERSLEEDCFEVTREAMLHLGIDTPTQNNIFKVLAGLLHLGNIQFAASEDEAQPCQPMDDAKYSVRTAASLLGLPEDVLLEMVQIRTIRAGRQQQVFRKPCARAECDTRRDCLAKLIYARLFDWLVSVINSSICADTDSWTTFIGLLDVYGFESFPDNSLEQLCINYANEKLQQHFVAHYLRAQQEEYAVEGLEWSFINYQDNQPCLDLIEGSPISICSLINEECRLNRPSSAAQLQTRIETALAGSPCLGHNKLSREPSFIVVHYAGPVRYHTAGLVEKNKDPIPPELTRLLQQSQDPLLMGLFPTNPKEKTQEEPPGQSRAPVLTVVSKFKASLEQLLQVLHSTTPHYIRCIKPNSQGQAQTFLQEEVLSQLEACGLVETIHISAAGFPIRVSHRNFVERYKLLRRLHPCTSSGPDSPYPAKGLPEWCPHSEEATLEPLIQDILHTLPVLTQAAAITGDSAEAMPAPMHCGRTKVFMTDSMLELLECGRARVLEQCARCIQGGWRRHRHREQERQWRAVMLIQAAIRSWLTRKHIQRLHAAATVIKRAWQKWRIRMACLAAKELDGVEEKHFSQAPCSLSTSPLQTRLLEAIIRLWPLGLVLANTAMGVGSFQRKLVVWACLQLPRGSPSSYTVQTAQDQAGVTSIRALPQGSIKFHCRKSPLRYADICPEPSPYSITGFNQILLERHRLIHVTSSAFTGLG
active: [15] 0.554
inactive: [1] 0.014 | [2] -0.11 | [3] 0.168 | [4] 0.115 | [19] 0.079 | [5] -0.06 | [6] 0.176 | [7] 0.014 | [8] -0.198 | [11] 0.069 | [12] 0.091 | [13] -0.054 | [20] 0.382 | [14] -0.082 | [17] 0.143 | [18] 0.039

NPM3 (UniProt O75607)
Sequence of UniProt O75607 (O75607 whole entry, looked up): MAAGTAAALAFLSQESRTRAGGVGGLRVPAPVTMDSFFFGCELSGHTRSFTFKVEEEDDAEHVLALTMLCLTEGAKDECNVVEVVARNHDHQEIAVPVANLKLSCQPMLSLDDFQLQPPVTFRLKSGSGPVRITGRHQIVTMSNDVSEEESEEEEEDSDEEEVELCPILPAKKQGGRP
inactive: [1] -0.057 | [2] -0.016 | [3] -0.004 | [4] 0.045 | [5] 0.078 | [6] 0.053 | [7] 0.052 | [8] 0.088 | [10] 0.003 | [11] -0.004 | [12] -0.005 | [13] -0.056 | [14] -0.04 | [15] 0.041 | [16] -0.015 | [17] 0.019 | [18] -0.083
active: [9] -0.521

MT-ND2 (UniProt P03891)
Sequence of UniProt P03891 (P03891 whole entry, looked up): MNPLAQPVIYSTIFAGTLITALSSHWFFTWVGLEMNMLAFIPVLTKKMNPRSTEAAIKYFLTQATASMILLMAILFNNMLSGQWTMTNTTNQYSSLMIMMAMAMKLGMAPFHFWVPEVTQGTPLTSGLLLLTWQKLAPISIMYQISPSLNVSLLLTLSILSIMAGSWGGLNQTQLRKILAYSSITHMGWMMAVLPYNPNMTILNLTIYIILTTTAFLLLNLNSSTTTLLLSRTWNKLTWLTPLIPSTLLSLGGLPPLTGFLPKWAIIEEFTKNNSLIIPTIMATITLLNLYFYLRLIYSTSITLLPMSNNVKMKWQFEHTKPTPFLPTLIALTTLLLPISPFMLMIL
inactive: [1] -0.021 | [2] -0.042 | [3] -0.171 | [4] -0.119 | [5] -0.221 | [6] -0.089 | [7] -0.075 | [8] -0.076 | [9] 0.113 | [11] 0.109 | [12] -0.047 | [13] 0.062 | [14] 0.065 | [15] 0.198 | [16] -0.123 | [17] 0.006 | [18] 0.079

NR2C2AP isoform 2 (UniProt Q86WQ0)
Sequence of UniProt Q86WQ0 (Q86WQ0 whole entry, looked up): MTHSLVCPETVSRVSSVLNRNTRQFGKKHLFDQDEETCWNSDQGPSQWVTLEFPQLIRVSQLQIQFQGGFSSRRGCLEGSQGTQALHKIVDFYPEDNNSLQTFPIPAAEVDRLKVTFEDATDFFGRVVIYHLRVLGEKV
inactive: [1] -0.126 | [2] -0.003 | [3] -0.062 | [4] -0.056 | [19] 0.012 | [5] 0.01 | [6] -0.026 | [7] -0.073 | [8] 0.057 | [9] 0.063 | [10] -0.053 | [11] -0.068 | [12] -0.007 | [13] 0.082 | [20] -0.101 | [14] -0.026 | [15] 0.066 | [16] -0.085 | [17] -0.035 | [18] -0.002

MLX (UniProt Q9UH92)
Sequence of UniProt Q9UH92 (Q9UH92 whole entry, looked up): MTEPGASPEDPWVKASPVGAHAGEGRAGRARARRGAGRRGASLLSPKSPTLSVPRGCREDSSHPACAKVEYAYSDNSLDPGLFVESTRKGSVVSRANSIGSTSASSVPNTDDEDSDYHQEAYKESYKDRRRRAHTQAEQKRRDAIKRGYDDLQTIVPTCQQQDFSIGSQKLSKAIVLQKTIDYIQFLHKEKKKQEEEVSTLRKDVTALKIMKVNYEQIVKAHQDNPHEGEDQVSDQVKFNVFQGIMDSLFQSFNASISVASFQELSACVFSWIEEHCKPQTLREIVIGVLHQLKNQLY
inactive: [1] -0.033 | [2] -0.058 | [3] -0.132 | [4] 0.077 | [19] -0.163 | [5] -0.236 | [6] 0.14 | [7] 0.016 | [8] 0.043 | [9] -0.008 | [10] 0.035 | [11] -0.027 | [12] 0.082 | [13] 0 | [20] 0.009 | [15] 0.008 | [16] 0.071 | [17] 0.047 | [18] 0.117

NRGN (UniProt Q92686)
Sequence of UniProt Q92686 (Q92686 whole entry, looked up): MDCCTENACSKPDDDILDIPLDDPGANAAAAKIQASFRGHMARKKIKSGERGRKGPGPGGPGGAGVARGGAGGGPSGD
inactive: [1] 0.151 | [2] 0.079 | [3] 0.034 | [4] 0.007 | [19] 0.053 | [5] 0.058 | [6] -0.199 | [7] 0.21 | [8] 0.108 | [11] -0.168 | [12] 0.087 | [13] -0.171 | [20] 0.143 | [15] 0.032 | [17] -0.034 | [18] -0.14

OPHN1 (UniProt O60890)
inactive: [1] -0.086 | [2] -0.145 | [3] -0.021 | [4] -0.033 | [19] -0.146 | [5] 0.12 | [6] -0.042 | [7] -0.062 | [8] -0.034 | [9] 0.069 | [10] -0.146 | [11] -0.029 | [13] 0.218 | [20] -0.12 | [16] -0.018 | [17] 0.049 | [18] -0.037

NUMB (UniProt P49757)
Sequence of UniProt P49757 (P49757 whole entry, looked up): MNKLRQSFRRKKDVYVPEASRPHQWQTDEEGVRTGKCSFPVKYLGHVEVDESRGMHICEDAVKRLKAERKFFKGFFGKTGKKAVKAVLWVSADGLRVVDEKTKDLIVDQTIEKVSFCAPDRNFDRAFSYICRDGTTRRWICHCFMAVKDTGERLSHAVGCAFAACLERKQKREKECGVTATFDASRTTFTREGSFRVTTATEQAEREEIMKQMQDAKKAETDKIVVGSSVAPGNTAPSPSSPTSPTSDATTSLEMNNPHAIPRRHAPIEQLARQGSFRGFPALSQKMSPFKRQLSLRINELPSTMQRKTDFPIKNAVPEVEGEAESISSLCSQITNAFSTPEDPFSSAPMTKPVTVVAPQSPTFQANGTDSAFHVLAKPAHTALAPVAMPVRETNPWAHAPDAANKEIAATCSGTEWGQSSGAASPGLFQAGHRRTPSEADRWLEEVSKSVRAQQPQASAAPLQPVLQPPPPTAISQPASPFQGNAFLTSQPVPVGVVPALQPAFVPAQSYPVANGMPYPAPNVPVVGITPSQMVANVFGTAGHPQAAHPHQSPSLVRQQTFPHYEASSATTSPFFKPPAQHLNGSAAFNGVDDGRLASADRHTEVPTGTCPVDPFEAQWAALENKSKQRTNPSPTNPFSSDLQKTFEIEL
inactive: [1] 0.008 | [2] -0.05 | [4] 0.049 | [19] -0.062 | [5] -0.086 | [6] 0.053 | [7] 0.061 | [8] 0.047 | [9] 0.079 | [10] -0.006 | [11] 0.018 | [12] -0.067 | [13] -0.046 | [20] 0.09 | [14] 0.026 | [15] -0.002 | [16] 0.004 | [17] 0.02 | [18] -0.01
active: [3] -0.318
